# Assay results as given in PubChem BioAssay (NCATS).
# Values joined by “and” are separate entries in the source; they are usually repeats but may differ in a detail not shown here. Equal values may be shown once. Values without a mark were called inactive. Records with an inconclusive call do not appear. Where a call stands in place of a potency, no number is given. Active and inactive are the calls of the source. Unless noted, calls come from the whole dose curve; as a rule, active = well fitted curve in the direction sought with a large enough effect; inconclusive = small, poorly fitted or top-dose-only effect, or another doubt; inactive = no such curve, though single readings can be large; an effect the other way counts as inactive or inconclusive.
# Legend:
# [1] = biological target: Cytochrome P450 2C9 (Homo sapiens) (UniProt P11712); test: Cytochrome P450 family 2 subfamily C member 9 (CYP2C9) small molecule antagonists: luciferase biochemical (cell-free) qHTS assay (AID 1645842; active = well fitted curve in the direction sought with a large enough effect in the repeat runs; an effect the other way counts as inactive or inconclusive; note: series mostly up to about 57 µM; nearly all actives have a fitted effect of over 55% in size)
# Method in brief: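 P450-Glo CYP2C9 system: proluciferin substrate with enzyme in mix containing 0.4% BSA, 10 min at room temperature, then NADPH regeneration solution added and incubated 1 h at 37C. Detection reagent stopped reaction; luminescence read after 20 min as RLU.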
# [2] = Primary qHTS for inhibitors of nuclear receptor binding SET domain protein 2 (NSD2) in an isogenic RCH-ACV NSD2 p.E1099K mutant (9B) (AID 1645876); note: nearly all actives have a fitted effect of over 70% in size; note: potency is the fitted concentration of half-maximal effect
# [3] = Primary qHTS for inhibitors of nuclear receptor binding SET domain protein 2 (NSD2) in an RCH-ACV wild type WT cells (2C) (AID 1645877); note: nearly all actives have a fitted effect of over 70% in size; note: potency is the fitted concentration of half-maximal effect
# [4] = biological target: Glutathione peroxidase 1 (Homo sapiens) (UniProt P07203); test: Primary qHTS Assay for Inhibitors of Recombinant Selenoprotein Glutathione Peroxidase 1 (GPX1) (AID 1845191); note: nearly all actives have a fitted effect of over 65% in size; note: potency is the fitted concentration of half-maximal effect
# Method in brief: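 GPX1 10 nM, GR 100 nM, GSH 1 mM, NADPH 0.5 mM, CHP 0.5 mM (final). 30-min cpd preincubation, RT. Ex340/Em450 read t=0, t=15 min.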
# [5] = biological target: Luciferin 4-monooxygenase (Photinus pyralis) (UniProt P08659); test: Primary firefly luciferase (FLuc) qHTS assay for identification of artifact compounds. (AID 1845220); note: series mostly up to about 54 µM; nearly all actives have a fitted effect of over 60% in size
# Method in brief: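 qHTS, 15 min compound preincubation with substrate (10 uM luciferin, 10 uM ATP) at RT, then 10 nM FLuc; 5 min; luminescence; % inhibition vs no-enzyme/DMSO controls, 4-parameter Hill fit.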
# [6] = Primary fluorescence-based thiol-reactive (MSTI) qHTS assay for identification of artifact compounds. (AID 1845221);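 note: series mostly up to about 54 µM; thiol-reactive compounds lower the probe fluorescence signal; nearly all actives have a fitted effect of over 65% in size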
# Method in brief: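 In PBS pH 7.4 with 2% DMSO, each compound met 4 uM MSTI for one hour at ambient temperature, shielded from light, before fluorescence detection.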
# [7] = system: Nanoluciferase (engineered Oplophorus gracilirostris luciferase); test: Primary Nanoluciferase (NLuc) qHTS assay for identification of artifact compounds. (AID 1845222); note: series mostly up to about 54 µM
# Method in brief: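 Luminescence read-out of secreted NLuc in S16 cell conditioned medium (1:55); compounds tested with 15 min RT preincubation, then Nano-Glo substrate 1:100, 5 min. % inhibition vs no-enzyme and DMSO controls, 4-parameter Hill fit.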
# [8] = biological target: N-terminal Xaa-Pro-Lys N-methyltransferase 1 (Homo sapiens) (UniProt Q9BV86); test: Confirmatory qHTS for Inhibitors of N-terminal methyltransferase 1 (NTMT1): MTaseGlo Assay (AID 1645874); details: NTMT1 enzyme, MTase-Glo SAH luminescence; note: potency is the fitted concentration of half-maximal effect; nearly all actives have a fitted effect of over 65% in size
# Method in brief: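 MTase-Glo luminescence measured SAH formed by 125 nM NTMT1 from 100 uM SAM and 1 uM SPKRIA peptide over 30 min at room temperature, following 15 min compound preincubation. Percent inhibition against no-enzyme and DMSO controls gave 4-parameter Hill fits.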
# [9] = Viability counterscreen for antagonist of constitutive androstane receptor (CAR) against the NCATS DSHEA and TCM libraries (AID 1794837);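 note: compound exposure lasted 24 h before viability reading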
# Method in brief: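 Cells: HepG2 line carrying CYP2B6 reporter and hCAR, seeded and attached 5 h. Then pin-transferred test substances plus agonist CITCO at 48 uM final; 24 h incubation; fluorogenic viability reagent, 1 h.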
# [10] = biological target: Nuclear receptor subfamily 1 group I member 3 (Homo sapiens) (UniProt Q14994); test: Primary qHTS for agonist of constitutive androstane receptor (CAR) against the NCATS DSHEA and TCM libraries (AID 1794839);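 note: HepG2 cells expressing human CAR with a CYP2B6 reporter plus PK11195 antagonist; luciferase reporter luminescence read with ONE-Glo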
# Method in brief: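 qHTS, agonist mode: HepG2-CYP2B6-hCAR, 2,500 cells/well, 5 h attach; cpds + PK11195 0.75 µM final; 24 h, 37 °C, 5% CO2. Readouts: CellTiter-Fluor (405/540 nm), then ONE-Glo luminescence.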
# [11] = HepG2 viability counterscreen (readout 2: ATP content) against the NCATS DSHEA and TCM libraries (AID 1794840)
# Method in brief: (§1)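 Same wells read twice: first fluorescence from cleaved GF-AFC substrate (25 uM final, 30 min, 37C) for live-cell protease, then CellTiter-Glo luminescence after 30 min at room temperature for ATP. HepG2 cells were exposed ~24 h to substances.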
# [12] = HepG2 viability counterscreen (readout 1: protease activity) against the NCATS DSHEA and TCM libraries (AID 1794841);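 note: cells exposed to compounds for about 24 h before the protease read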
# Method in brief: as §1
# [13] = biological target: Phospholipid hydroperoxide glutathione peroxidase GPX4 (Homo sapiens) (UniProt P36969); test: Primary qHTS Assay for Inhibitors of Recombinant Selenoprotein Glutathione Peroxidase 4 (GPX4) (AID 1845192); note: nearly all actives have a fitted effect of over 65% in size
# Method in brief: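 qHTS, GR-coupled: GPX4 200 nM + cpd 30 min RT → GSH 1 mM, NADPH 0.5 mM, GR 100 nM → CHP 0.5 mM start; fluor 340/450 at t0 and t15 min; no-enzyme wells as control.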
# Sequence of Glutathione peroxidase 1 (Homo sapiens) (P07203 whole entry, looked up): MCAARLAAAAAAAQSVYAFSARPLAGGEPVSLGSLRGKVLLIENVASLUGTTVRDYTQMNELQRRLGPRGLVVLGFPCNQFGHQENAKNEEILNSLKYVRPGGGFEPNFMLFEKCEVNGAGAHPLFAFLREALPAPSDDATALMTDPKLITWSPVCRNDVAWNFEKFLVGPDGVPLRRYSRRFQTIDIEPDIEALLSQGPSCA
# Sequence of Phospholipid hydroperoxide glutathione peroxidase GPX4 (Homo sapiens) (P36969 whole entry, looked up): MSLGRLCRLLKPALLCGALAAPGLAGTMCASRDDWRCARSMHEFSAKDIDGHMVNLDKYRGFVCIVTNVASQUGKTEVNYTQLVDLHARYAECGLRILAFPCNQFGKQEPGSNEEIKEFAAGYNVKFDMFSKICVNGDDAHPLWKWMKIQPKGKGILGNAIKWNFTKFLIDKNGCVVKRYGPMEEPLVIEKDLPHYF
# Sequence of Cytochrome P450 2C9 (Homo sapiens) (P11712 whole entry, looked up): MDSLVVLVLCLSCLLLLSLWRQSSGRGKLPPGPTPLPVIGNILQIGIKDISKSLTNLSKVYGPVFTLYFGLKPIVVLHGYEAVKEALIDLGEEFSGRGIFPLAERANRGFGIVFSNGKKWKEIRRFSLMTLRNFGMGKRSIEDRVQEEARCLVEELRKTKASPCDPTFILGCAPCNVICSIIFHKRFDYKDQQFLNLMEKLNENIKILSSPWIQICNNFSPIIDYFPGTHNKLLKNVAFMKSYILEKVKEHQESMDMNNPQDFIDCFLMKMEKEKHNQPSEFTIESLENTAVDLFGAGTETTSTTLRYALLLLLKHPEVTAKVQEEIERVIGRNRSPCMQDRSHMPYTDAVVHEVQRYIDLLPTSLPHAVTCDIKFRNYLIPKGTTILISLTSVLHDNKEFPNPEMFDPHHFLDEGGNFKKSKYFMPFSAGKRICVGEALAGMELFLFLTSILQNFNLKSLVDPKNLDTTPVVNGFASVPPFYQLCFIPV
# Sequence of Nuclear receptor subfamily 1 group I member 3 (Homo sapiens) (Q14994 whole entry, looked up): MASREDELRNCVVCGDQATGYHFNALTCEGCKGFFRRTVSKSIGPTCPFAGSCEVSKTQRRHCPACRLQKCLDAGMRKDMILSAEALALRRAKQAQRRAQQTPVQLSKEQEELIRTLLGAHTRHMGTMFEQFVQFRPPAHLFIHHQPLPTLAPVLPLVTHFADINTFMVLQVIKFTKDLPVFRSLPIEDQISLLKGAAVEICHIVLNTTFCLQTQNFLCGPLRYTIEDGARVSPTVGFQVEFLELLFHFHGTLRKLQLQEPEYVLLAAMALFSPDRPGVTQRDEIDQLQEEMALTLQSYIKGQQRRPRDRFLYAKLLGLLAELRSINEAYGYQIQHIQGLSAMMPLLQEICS
# Sequence of N-terminal Xaa-Pro-Lys N-methyltransferase 1 (Homo sapiens) (Q9BV86 whole entry, looked up): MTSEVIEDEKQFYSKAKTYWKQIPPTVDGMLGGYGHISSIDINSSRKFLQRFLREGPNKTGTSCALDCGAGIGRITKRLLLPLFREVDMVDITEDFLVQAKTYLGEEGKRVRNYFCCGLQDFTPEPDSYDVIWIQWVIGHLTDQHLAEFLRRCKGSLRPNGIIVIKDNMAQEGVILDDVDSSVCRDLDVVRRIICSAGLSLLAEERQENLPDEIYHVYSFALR
smiles,measurement,setting,value
CN(C)CC(=O)N1CCC(c2ccc(NC(=O)c3ncc(C#N)[nH]3)c(C3=CCCCC3)c2)CC1,Potency,[1],inactive
same,Potency,[2],5.8 µM (active) and 11.8 µM (active)
same,Potency,[3],10.3 µM (active) and 9.34 µM (active)
same,Potency,[4],inactive
same,Potency,[5],inactive
same,Potency,[6],inactive
same,outcome,[7],inactive
CN1CCCN(C(=O)c2cccc(-c3ccc(C=C4C(=O)Nc5ccc(Cl)cc54)o3)c2)CC1,Potency,[8],9.16 µM (active)
C=C(C)[C@@H]1CC[C@]2(C(=O)O)CC[C@]3(C)[C@H](CC[C@@H]4[C@@]5(C)CC[C@H](O)C(C)(C)[C@@H]5CC[C@]43C)[C@@H]12,outcome,[9],inactive
same,outcome,[10],inactive
same,outcome,[11],inactive
same,outcome,[12],inactive
CCN(CC)CCCCNc1ncc2c(n1)N(C)C(=O)N(c1c(Cl)c(OC)cc(OC)c1Cl)C2,Potency,[2],14.8 µM (active)
same,Potency,[3],13.2 µM (active)
same,Potency,[4],inactive
same,Potency,[13],inactive
O=S(=O)(O)CCSSCCS(=O)(=O)O,Potency,[2],inactive
same,Potency,[3],inactive
same,Potency,[4],inactive
Nc1nc(N)c2nc(-c3cccc(O)c3)c(-c3cccc(O)c3)nc2n1,Potency,[2],16.4 µM (active) and 18.6 µM (active)
same,Potency,[3],13 µM (active) and 16.6 µM (active)
same,Potency,[4],inactive
C#Cc1cccc(Nc2ncnc3cc(OCCOC)c(OCCO)cc23)c1,Potency,[2],14.8 µM (active)
same,Potency,[3],13.2 µM (active)
same,Potency,[4],inactive
same,Potency,[13],inactive
CNC(=O)Nc1ccc(-c2nc(N3CC4CCC(C3)O4)c3cnn(C4CCC5(CC4)OCCO5)c3n2)cc1,Potency,[2],0.0742 µM (active)
same,Potency,[3],0.118 µM (active)
same,Potency,[4],inactive
O=C(c1ccc(F)cc1)N1CCC[C@H](c2nc(-c3ccc(F)cc3)no2)C1,Potency,[2],inactive
same,Potency,[3],inactive
same,Potency,[4],inactive
same,Potency,[13],inactive
O=C(CN1C(=O)C2(CCCC2)NC[C@H]1c1cc(F)cc(F)c1)Nc1ccc2c(c1)C[C@@]1(C2)C(=O)Nc2ncccc21,Potency,[2],inactive
same,Potency,[3],inactive
same,Potency,[4],inactive
same,Potency,[13],inactive
C=C(C)[C@@H]1CC[C@]2(C)CC[C@]3(C)[C@H](CC[C@@H]4[C@@]5(C)CC[C@H](O)C(C)(C)[C@H]5CC[C@]43C)[C@@H]12,Potency,[2],inactive
same,Potency,[3],inactive
same,Potency,[4],inactive
same,Potency,[13],inactive
O=C1c2cccc(O)c2C(=O)c2c(O)cc(CO)cc21,Potency,[2],inactive
same,Potency,[3],inactive
same,Potency,[4],4.09 µM (active)
same,Potency,[13],inactive
C[C@H](NC(=O)Cc1cc(F)cc(F)c1)C(=O)N[C@H](C(=O)OC(C)(C)C)c1ccccc1,Potency,[2],inactive
same,Potency,[3],inactive
same,Potency,[4],inactive
O=C(CCCCCCC(=O)Nc1cccnc1)NO,Potency,[2],4.17 µM (active)
same,Potency,[3],3.32 µM (active)
same,Potency,[4],inactive
COc1cccc2c1C(=O)c1c(O)c3c(c(O)c1C2=O)C[C@@](O)(C(=O)CO)C[C@@H]3O[C@H]1C[C@H](N)[C@H](OC2CCCCO2)[C@H](C)O1 (some centres not stated),Potency,[2],93.4 nM (active) and 2.63 µM (active)
same,Potency,[3],52.5 nM (active) and 2.95 µM (active)
same,Potency,[4],inactive
CCCCCCCCc1ccc(CCC(N)(CO)CO)cc1,Potency,[2],8.33 µM (active)
same,Potency,[3],8.33 µM (active)
same,Potency,[4],inactive
Cn1cc(C[C@@H](N)C(=O)O)c2ccccc21,"activity change, negative = viability loss",[2],-2.38% [at 9.23 µM]
same,outcome,[3],inactive [at 9.23 µM]
same,outcome,[4],inactive [at 9.52 µM]
OC[C@H]1OC(O)C[C@@H](O)[C@H]1O (some centres not stated),Potency,[2],inactive
same,Potency,[3],inactive
same,Potency,[4],inactive
CCn1c(=O)c2c(nc(C=Cc3ccc(OC)c(OC)c3)n2C)n(CC)c1=O,Potency,[2],inactive
same,Potency,[3],inactive
same,Potency,[4],inactive
same,Potency,[13],inactive
CC(N[C@H]1CCCC[C@H]1NC(=O)c1ccc(Cl)cc1)c1cccc2ccccc12 (some centres not stated),Potency,[2],6.61 µM (active)
same,Potency,[3],6.61 µM (active)
same,Potency,[4],inactive
same,Potency,[13],inactive
CC(C)[C@H](CO)Nc1nc(Nc2cccc(Cl)c2)c2ncn(C(C)C)c2n1,Potency,[2],9.34 µM (active)
same,Potency,[3],9.34 µM (active)
same,Potency,[4],inactive
same,Potency,[13],inactive
c1coc(CNc2ncnc3nc[nH]c23)c1,Potency,[2],inactive
same,Potency,[3],inactive
same,Potency,[4],inactive
COc1cccc2c1C(=O)c1c(O)c3c(c(O)c1C2=O)C[C@@](O)(C(=O)CO)C[C@@H]3O[C@H]1C[C@H](N)[C@@H](O)[C@H](C)O1,Potency,[2],0.0661 µM (active)
same,Potency,[3],0.0468 µM (active)
same,Potency,[4],inactive
same,Potency,[13],inactive
COc1ccc(C=Cc2cc(OC)c(OC)c(OC)c2)cc1NC(=O)[C@H](N)CO,Potency,[2],0.118 µM (active)
same,Potency,[3],0.118 µM (active)
same,Potency,[4],inactive
same,Potency,[13],inactive
CCNC(=O)c1cc2c(-c3cc(OCCN4CCCC4)c(Cl)cc3Cl)nc(N)nc2s1,Potency,[2],0.512 µM (active)
same,Potency,[3],0.512 µM (active)
same,Potency,[4],inactive
N#CNC(=NCCCCCCOc1ccc(Cl)cc1)Nc1ccncc1,Potency,[2],0.0047 µM (active)
same,Potency,[3],0.0093 µM (active)
same,Potency,[4],inactive
same,Potency,[13],inactive
COC(=O)[C@H](CCCN=C(N)N)NS(=O)(=O)c1ccc(C)cc1,Potency,[2],inactive
same,Potency,[3],inactive
same,Potency,[4],inactive
same,Potency,[13],inactive
O=C(Nc1nnc(-c2ccco2)o1)c1cc(-c2ccccc2)nc2ccccc12,Potency,[2],18.6 µM (active)
same,Potency,[3],13.2 µM (active)
same,Potency,[4],inactive
CC(=O)O[C@H]1C[C@@H]2CC[C@H]3[C@H]4C[C@H]([N+]5(C)CCCCC5)[C@@H](OC(C)=O)[C@@]4(C)CC[C@@H]3[C@@]2(C)C[C@H]1[N+]1(C)CCCCC1,Potency,[2],inactive
same,Potency,[3],inactive
same,Potency,[4],inactive
COc1ccc([C@@H]2CNC(=O)C2)cc1OC1CCCC1,Potency,[2],inactive
same,Potency,[3],inactive
same,Potency,[4],inactive
same,Potency,[13],inactive
C[C@](Cc1c[nH]c2ccccc12)(NC(=O)OC1C2CC3CC(C2)CC1C3)C(=O)NC[C@H](NC(=O)CCC(=O)O)c1ccccc1 (some centres not stated),Potency,[2],inactive
same,Potency,[3],inactive
same,Potency,[4],inactive
C[C@@H]1C(=O)O[C@H]2CC34[C@H]5C[C@@H](C(C)(C)C)C36[C@H](OC(=O)[C@@H]6O)O[C@@]4(C(=O)O5)[C@]21O (some centres not stated),Potency,[2],inactive
same,Potency,[3],inactive
same,Potency,[4],inactive
CC(C)(C)c1nc2c3cc[nH]c(=O)c3c3cc(F)ccc3c2[nH]1,Potency,[2],0.662 µM (active)
same,Potency,[3],0.468 µM (active)
same,Potency,[4],inactive
same,Potency,[13],inactive
